From PubChem BioAssay (EPA / NIEHS) come the findings set out here.

The structures appear in SMILES notation. Inconclusive results are not listed. The source made the active and inactive calls. The calls were made as follows: active = hit-call score of the fitted dose curve at least 0.9, where 1 is the maximum; inconclusive = response in the unintended direction; inactive = score below 0.9.

Chain of Cellular tumor antigen p53 (Homo sapiens) (P04637 whole entry, looked up): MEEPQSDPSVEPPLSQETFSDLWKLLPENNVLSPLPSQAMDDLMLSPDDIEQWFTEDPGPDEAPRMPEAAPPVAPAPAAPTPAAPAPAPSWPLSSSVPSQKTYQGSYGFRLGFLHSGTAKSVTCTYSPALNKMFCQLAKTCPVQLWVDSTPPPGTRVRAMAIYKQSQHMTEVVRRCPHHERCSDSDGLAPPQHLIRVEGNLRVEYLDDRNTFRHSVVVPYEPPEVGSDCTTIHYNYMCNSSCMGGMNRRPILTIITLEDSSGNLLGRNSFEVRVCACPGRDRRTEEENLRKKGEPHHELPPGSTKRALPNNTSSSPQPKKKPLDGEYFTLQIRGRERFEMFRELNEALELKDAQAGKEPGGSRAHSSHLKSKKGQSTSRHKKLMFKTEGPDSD

Tested on in one assay: not listed separately
Briefly: ATG_XTT_Cytotoxicity: Cytotoxicity Assessment in the Attagene TRANS-FACTORIAL HepG2 Assay (AID 2283584).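 As to AC50: XTT signal for cell number as viability in transfected HepG2 cells; cells exposed to compound for 24 h before reading; active means loss of viability signal versus DMSO baseline.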 In outline:
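24 h chemical exposure of reporter-transfected HepG2; XTT signal loss vs DMSO indicates cytotoxicity.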
As to `OCC(CO)(CO)CO`, the molecule was called inactive.
Turning to `Cn1c(=O)c2[nH]cnc2n(C)c1=O`, the result was inactive.
On the same count and under the same terms, to `CCCCCCCC/C=C\CCCCCCCC(=O)OC[C@@H](O)[C@H]1OC[C@H](O)[C@H]1O` belongs “inactive”; to `O=S1(=O)CCCO1`, “inactive”; to `C[C@]12C=CC(=O)C=C1CC[C@H]1[C@@H]3C[C@@H](O)[C@](O)(C(=O)CO)[C@@]3(C)C[C@H](O)[C@@]12F`, “inactive”.
Regarding `C=CN1CCCC1=O`, the molecule was classed as inactive.
On the same count and under the same terms, the result for `OC(Cn1cncn1)(Cn1cncn1)c1ccc(F)cc1F` reads “inactive”; that for `CCCCCCCCN(C)C`, “inactive”; that for `CCc1cccc(CC)c1N`, “inactive”.
On to `CCN(CC)C(=S)SSC(=S)N(CC)CC`, for which the molecule was called inactive.
For the molecule `CCCCCCCCCCCCCCO`, the molecule was called inactive.
With `CCc1ccc(O)c(C(C)(C)C)c1`, the result was inactive.
With `NNC(=O)c1ccncc1`, the molecule was called inactive.
With `C=CCc1cc(S(=O)(=O)c2ccc(O)c(CC=C)c2)ccc1O`, the call was inactive.
The same measure, in the same setting: to `NC(=O)NN=Cc1ccc([N+](=O)[O-])o1` belongs “inactive”; to `CC1(C)C(=O)N(Cl)C(=O)N1Cl`, “inactive”; to `CCCCCCOC(=O)CC(CC(=O)OCCCCCC)(OC(=O)CCC)C(=O)OCCCCCC`, “inactive”.
Regarding `Cn1cc[nH]c1=S`, the molecule was classed as inactive.
One may read the AC50 as the midpoint of the concentration-response curve, whichever way the signal moves. Turning to `CCCCCCCCCCCCCCCCOS(=O)(=O)O`, the AC50 is 79 µM (active).
Take `OCCOCCOCCO`: the molecule was called inactive.
As to `OC(CCl)CCl`, the call was inactive.
For the molecule `O=C1CN(N=Cc2ccc([N+](=O)[O-])o2)C(=O)N1`, the molecule was called inactive.

Tested on in another assay: not listed separately
Briefly: TOX21_p53_BLA_p2_viability: Viability Assessment in the Tox21 HCT-116 p53 Agonism Beta-lactamase Assay, Phase 2 (AID 2283591).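 Also: compound exposure lasted 16 h at 37 °C; actives lower the ATP signal meaning cytotoxicity.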 In outline: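 HCT116 p53-bla cells, 4000/well, dosed after 5 h plating (217-fold dilution of DMSO stocks) and incubated 16 h at 37C. Viability taken as cellular ATP by CellTiter-Glo luminescence after 30 min RT; signal loss marks cytotoxicity.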
Turning to `CCCCN1C(=O)[C@@H]([C@H](O)C2CCCCC2)NC(=O)C12CCN(Cc1ccc(Oc3ccc(C(=O)O)cc3)cc1)CC2`, the result was inactive.
The same measure, in the same setting: to `CC(C)c1nnc2ccc(-c3ocnc3-c3cc(F)ccc3F)cn12` belongs “inactive”; to `O=C(O)c1cccc(C[C@@H]2COc3ccc(OCc4nc5cc(F)ccc5s4)cc3[C@@H]2O)c1`, “inactive”; to `CCCCCCCC/C=C\CCCCCCCC(=O)OC[C@@H](O)[C@H]1OC[C@H](O)[C@H]1O`, “inactive”.
The same measure, in the same setting: to `O=S1(=O)CCCO1` belongs “inactive”.
As to `C[C@]12C=CC(=O)C=C1CC[C@H]1[C@@H]3C[C@@H](O)[C@](O)(C(=O)CO)[C@@]3(C)C[C@H](O)[C@@]12F`, the call was inactive.
Consider `CCCCC(CC)C(=O)OCCOCCOCCOC(=O)C(CC)CCCC` (stereo unspecified), for which the call was inactive.
Take `C=CN1CCCC1=O`: the outcome was inactive.
Take `CC(=O)c1ccccc1`: the molecule was called inactive.
For `OC(Cn1cncn1)(Cn1cncn1)c1ccc(F)cc1F`, the molecule was called inactive.
Turning to `c1ccc2cc3ccccc3cc2c1`, the call was inactive.
As for `CCCCCCCCN(C)C`, the molecule was classed as inactive.
On to `CCn1nc(C)c2c1C(=O)NCC(c1ccc(O)cc1)=N2`, for which the call was inactive.
`CCCCCCCCCCCCCCO`: the outcome was inactive.
With `CCc1ccc(O)c(C(C)(C)C)c1`, the AC50 was 69.5 µM (active).
With `NNC(=O)c1ccncc1`, the call was inactive.
On the same count and under the same terms, the result for `CCCCCCCCCC` reads “inactive”; that for `NC(=O)NN=Cc1ccc([N+](=O)[O-])o1`, “inactive”.
Turning to `CC1(C)C(=O)N(Cl)C(=O)N1Cl`, the molecule was classed as inactive.
Still for that read-out and setting: to `c1ccc2ncccc2c1` belongs “inactive”; to `CCOC(N)=O`, “inactive”.
For `CCCCCCCCCCCCCCCCOS(=O)(=O)O`, the result was inactive.
Same read-out and setting: to `OCCOCCOCCO` belongs “inactive”.
Turning to `OC(CCl)CCl`, the outcome was inactive.
On to `O=C1CN(N=Cc2ccc([N+](=O)[O-])o2)C(=O)N1`, for which the molecule was called inactive.

In the next assay the target is Cellular tumor antigen p53 (Homo sapiens) (UniProt P04637). Briefly: TOX21_p53_BLA_p2_ratio: Tox21 HCT-116 p53 Agonism Beta-lactamase Assay, Ratio, Phase 2 (AID 2283592). In outline:
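Human colon HCT116 cells with an inducible p53 beta-lactamase reporter are exposed to test chemicals for 16 h at 37C. Reporter induction is read as the 460/530 nm emission ratio after CCF4-AM loading, normalized to DMSO.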
`CCCCN1C(=O)[C@@H]([C@H](O)C2CCCCC2)NC(=O)C12CCN(Cc1ccc(Oc3ccc(C(=O)O)cc3)cc1)CC2`: the AC50 was 38.1 µM (active).
Turning to `c1ccc(C(O[C@@H]2CCCN(CCc3ccc4c(c3)OCO4)C2)c2ccccc2)cc1`, the AC50 was 70.1 µM (active).
`Cn1c(=O)c2[nH]cnc2n(C)c1=O`: the outcome was inactive.
Consider `O=C(O)c1cccc(C[C@@H]2COc3ccc(OCc4nc5cc(F)ccc5s4)cc3[C@@H]2O)c1`, for which the result was inactive.
Turning to `CCCCCCCC/C=C\CCCCCCCC(=O)OC[C@@H](O)[C@H]1OC[C@H](O)[C@H]1O`, the outcome was inactive.
As for `O=S1(=O)CCCO1`, the outcome was inactive.
For the molecule `C[C@]12C=CC(=O)C=C1CC[C@H]1[C@@H]3C[C@@H](O)[C@](O)(C(=O)CO)[C@@]3(C)C[C@H](O)[C@@]12F`, the result was inactive.
`CCCCC(CC)C(=O)OCCOCCOCCOC(=O)C(CC)CCCC` (stereo unspecified): the outcome was inactive.
With `C=CN1CCCC1=O`, the outcome was inactive.
As to `CC(=O)c1ccccc1`, the result was inactive.
Take `OC(Cn1cncn1)(Cn1cncn1)c1ccc(F)cc1F`: the outcome was inactive.
On the same count and under the same terms, the result for `CCCCOC(=O)c1ccccc1` reads “inactive”; that for `c1ccc2cc3ccccc3cc2c1`, “inactive”.
Take `CCn1nc(C)c2c1C(=O)NCC(c1ccc(O)cc1)=N2`: the outcome was inactive.
`CCc1cccc(CC)c1N`: the result was inactive.
Consider `CCCCCCCCCCCCCCO`, for which the outcome was inactive.
With `CCCc1ccccc1`, the outcome was inactive.
On to `CCc1ccc(O)c(C(C)(C)C)c1`, for which the AC50 was 69.7 µM (active).
Take `O=C(O)c1ccc2c(c1)nc(C(=O)NC1CCN(C3CC3)CC1)n2Cc1cc(-c2ccc(Cl)s2)on1`: the outcome was inactive.
As to `NNC(=O)c1ccncc1`, the result was inactive.
With `CCCCCCCCCC`, the result was inactive.
As to `NC(=O)NN=Cc1ccc([N+](=O)[O-])o1`, the outcome was inactive.
Take `CC1(C)C(=O)N(Cl)C(=O)N1Cl`: the outcome was inactive.
The same measure, in the same setting: to `c1ccc2ncccc2c1` belongs “inactive”.
For the molecule `CCOC(N)=O`, the result was inactive.
On to `CCCCCCCCCCCCCCCCOS(=O)(=O)O`, for which the result was inactive.
In the case of `OCCOCCOCCO`, the outcome was inactive.
As for `OC(CCl)CCl`, the result was inactive.
On the same count and under the same terms, the result for `O=C1CN(N=Cc2ccc([N+](=O)[O-])o2)C(=O)N1` reads “inactive”.
